From PubChem BioAssay
TRPM1 prom inh = reduces MITF-dependent TRPM1 promoter luciferase signal. SK-MEL-5 TRPM1 promoter luciferase, 24 h. inhibition, % at 12.5 µM. hit rate 0.83% among 330,000;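 active = mean inhibition across replicates of 60% or more, whatever share of single replicates reaches that level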
KKLEB cytotox = CF airway cell cytotoxicity counter-screen; KKLEB CF airway cells viability, ATPlite luminescence, overnight; active compounds read low; cells stimulated with P. aeruginosa culture filtrate; activity change (cytotoxicity), % at 5 µM; hit rate 0.36% among 360,000; AID 602141;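 active = corrected activity change at or below -50% at 5 µM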
HIF-2a inh = HIF-2a inhibition; 786-0 RCC cells HIF-2a reporter, luciferase luminescence, overnight; inhibition, % at 18.8 µM; hit rate 0.72% among 360,000; AID 624352;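 active = inhibition of the luminescence signal of 40% or more relative to plate controls, in a single-dose primary screen at 18.75 µM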
Peg3 prom inh = Peg3 promoter activity inhibition; HeLa PEG-Prom luciferase reporter, luminescence, overnight; inhibition, % at 20 µM; hit rate 1.7% among 360,000; AID 588405;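 active = inhibition of at least 50% at 20 µM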
CF NFkB inh = blocks PAF-induced NF-kB reporter in cystic fibrosis cells; KKLEB NF-kB-GFP reporter, GFP fluorescence overnight; inhibition, % at 5 µM; hit rate 0.86% among 360,000; AID 588850;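 active = at least 50% inhibition at 5 µM, scaled per plate between neutral and stimulator controls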;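 also: PAF is a Pseudomonas aeruginosa culture filtrate used as stimulus; plate controls were PAF-stimulated DMSO wells for no effect and unstimulated DMSO wells for full effect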
Shn3 3UTR inh = Schnurri-3 reporter inhibition in Clone20 osteoblasts; Clone20 osteoblast Shn3 3'UTR firefly luciferase, 24 h; AID 588674; inhibition, % at 12.5 µM; hit rate 0.52% among 360,000;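 active = mean inhibition of at least 75% with every replicate also reaching 75%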;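 also: 0% = median of neutral control wells and 100% = pilot-screen positive control compound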
* marks the source's active call; other numbers are inactive results; / = no result shown; ! = not active in a repeat. Most compounds without a hit are left out; they make up all but 2.8% or so of the library.

SMILES	TRPM1 prom inh	KKLEB cytotox	HIF-2a inh	Peg3 prom inh	CF NFkB inh	Shn3 3UTR inh
O=C(Nc1cccnc1)c1ccc([N+](=O)[O-])s1	75*	4	-21	-2	25	27
O=C(Nc1ccncc1NC(=O)c1cccc([N+](=O)[O-])c1)c1cccc([N+](=O)[O-])c1	-9	-1	12	58*	-15	-1
CN(C(=O)Nc1ccc(C(C)(C)C)cc1)C1CCCCC1	-27	-2	-78	-27	4	-9
COc1ccc(C(=O)/C=C/c2ccc(N3CCCCC3)c([N+](=O)[O-])c2)c(OC)c1	4	4	41*	39	-8	-3
CCCN(CC(=O)Nc1ccccc1OC)C(=O)Cc1ccccc1F	-2	15	16	8	2	-2
CSc1cccc(NC(=S)Nc2cc(C)ccc2C)c1	-9	-4	-20	-9	-7	-5
CCN(CC)CCCN(C(=O)c1ccco1)c1nc(-c2ccc(Cl)cc2)cs1	-7	0	13	64*	7	5
COc1ccc(NC(=O)c2cc(S(=O)(=O)N3CCc4ccccc43)cn2C)cc1	/	11	-5	27	7	23
Cc1ccc(S(=O)(=O)N2C[C@H]3n4c(=O)ccc(=O)n4C[C@H](OC(=O)NCc4ccccc4)[C@@]3(O)C2)cc1	/	-1	26	-11	45	-20
Cc1nccn1CCCNC(=O)CC1C(=O)NCCN1Cc1ccc(F)cc1Cl (stereo not given)	-9	5	8	-1	-4	-4
O=C1CN(C(=O)COC(=O)CCC(=O)c2ccc(F)cc2)c2ccccc2N1	-2	-2	-1	5	7	-12
CCOC(=O)C1(Cc2cccc(OC)c2)CCN(C/C=C/c2ccc(OC)cc2)CC1	10	-4	16	7	12	88*
N/C(=N\N=C/c1ccc(Br)cc1)N/N=C\c1ccc(Br)cc1	-5	-2	-17	102*	-38	11
Cc1cc2nc(C)n(CCCNC(=O)Nc3cccc4ccccc34)c2cc1C	25	8	-1	3	-6	87*
O=C(N/N=C/c1cc([N+](=O)[O-])ccc1N1CCNCC1)c1ccc([N+](=O)[O-])cc1	84*	-7	28	103*	-5	5
CCOC(=O)c1sc(NNC(=O)c2ccc(C)cc2)nc1C	-15	2	-2	-14	0	-5
NC(Cc1ccc(C(F)(F)F)cc1)c1csc(Nc2cc(Oc3ccccc3)ncn2)n1 (stereo not given)	/	-94*	11	106*	91*	55
Cc1ccccc1C(=O)/C(C#N)=N/Nc1c(C)n(C)n(-c2ccccc2)c1=O	41	-11	8	36	15	78
CCN(CC)CCNC(=O)c1ccc(NC(=O)c2cc(-c3ccco3)nc3ccccc23)cc1	70*	-3	24	61*	-30	21
O=C(NCC1CCCCC1)c1csc([C@@H]2C[C@H](O)[C@@H](CO)O2)n1	/	-5	-3	17	0	-6
O=C(NN=C(c1ccccc1)c1ccccn1)c1ccccc1	67*	8	8	47	-21	84*
C[C@@H](C[C@@H](O)[C@H](O)C(C)(C)O)[C@@H]1CC[C@]2(C)C3=CC[C@H]4C(C)(C)C(=O)CC[C@]4(C)[C@H]3CC[C@@]12C	9	-20	22	33	33	92*
COc1cccc2sc3cc(C#CC4(O)CCCCC4)ccc3c(=O)c12	-64	-27	-210	89*	13	-98
O=C(/C=C/c1ccncc1)c1ccc2c(c1)OCCO2	-2	-16	3	105*	10	5
CCOc1ccc(-c2cnc3ccccc3n2)cc1	43	-15	71*	28	-5	61
SMILES	TRPM1 prom inh	KKLEB cytotox	HIF-2a inh	Peg3 prom inh	CF NFkB inh	Shn3 3UTR inh
O=C(Nc1cc(S(=O)(=O)N2CCOCC2)ccc1O)c1ccc(NS(=O)(=O)c2ccc(Cl)s2)cc1	-2	-6	25	1	-6	17
COc1cc(CN2CCc3ccccc3C2)cc([N+](=O)[O-])c1O	-4	9	16	5	3	-5
Cc1cc(N)ncc1[N+](=O)[O-]	9	8	21	0	-6	-8
CCn1c(C)nc2cc(-c3nnc(-c4c(-c5ccccc5)noc4C)o3)ccc21	0	7	-10	30	2	86*
Oc1ccccc1-c1cc(C(F)(F)C(F)F)nc(-c2ccccc2)n1	10	6	-5	8	16	-13
Cc1c([N+](=O)[O-])nnn1-c1cc(Cl)cc(Cl)c1	2	-3	8	20	3	-20
CCN(CC)CCOc1ccc(Br)cc1	-8	-4	11	10	-5	-7
Cc1ccc(NC(=O)c2cc(S(=O)(=O)N3CCc4ccccc43)cn2C)cc1C	10	-20	25	52*	36	33
CC1CC(C)CN(C(=O)/C=C/c2ccc([N+](=O)[O-])s2)C1 (stereo not given)	82*	-4	14	16	7	7
COc1cccc(C(=O)N2CCC2(C)C(=O)O)c1 (stereo not given)	/	1	8	-12	-22	-4
CCOC(=O)c1c(-c2ccc(-c3ccccc3)cc2)csc1NC(=O)CNCCN(C)C	39	-8	19	103*	17	50
O=C(Nc1ccc2c(c1)OCO2)c1cc(-c2cccc(O)c2)on1	-109	8	-337	-326	-43	-90
CCc1nc2ccc(C(=O)Nc3cc(-c4ccccc4)ccc3OC)cn2c1N(C)Cc1ccc(OC)cc1	/	-18	-39	-13	29	-7
Cc1sc(-n2c(C)cc(/C=C3\SC(=S)NC3=O)c2C)c(C#N)c1C	14	-20	-127	75*	-22	-33
NS(=O)(=O)c1ccc(CCNCc2cc(Br)ccc2OCc2ccccc2F)cc1	5	-9	-1	13	10	86*
CCc1ccc([C@@H]2C[C@H]3[C@@H](CN2S(=O)(=O)c2ccc(C)cc2)C(=O)C[C@@H](c2ccc(Cl)cc2)N3S(=O)(=O)c2ccccc2C)cc1	/	10	10	6	-7	18
CCCC1=Nc2cc(C(=O)NCCCOCC)ccc2Sc2ccccc21	72*	-4	12	4	48	17
C=CCOc1cccc(C(=O)N2CCCC(CCC(=O)NCc3ccccc3F)C2)c1 (stereo not given)	-31	9	-37	-30	-8	10
Cc1ccc(/C=N/NC(=O)CSc2nc3ccccc3c(=O)n2-c2ccccc2C)s1	7	7	11	51*	-32	35
COc1ccc(-c2csc3ncnc(Cl)c23)cc1	0	-13	12	3	29	-16
COc1cccc(-c2cnc(C(O)c3ccc(-c4ccccc4)cc3)[nH]2)c1 (stereo not given)	/	10	-8	20	-2	0
